Measurements from the supplement of paper PMC7366291.
Where a name gives a salt, the structure may show the parent alone. ± gives the standard deviation or the standard deviation of the averaged measurements.

How the values were obtained:
Details in all cases: 25 µM; exposure: 24-48 hpf
[1] = system: Danio rerio Tg(wt1b:EGFP) embryo, pronephros; experiment: glomerular separation, fold change vs DMSO control; higher = glomeruli further apart (abnormal)
In short: (§1)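 Using a Fiji macro, distances and angles were calculated from 16 reference points set by hand on maximum projections of pronephroi imaged dorsally (470 nm, 10 z-slices) in agarose-filled 96-well plates. The dechorionated Tg(wt1b:EGFP) zebrafish embryos had received 25 μM compound in 0.5% DMSO in HEPES-buffered E3 with 0.003% PTU from 24 to 48 hpf at 28.5°C. Values more than 2 SD from a feature's mean were excluded. Each feature appears as a fold change over the mean of DMSO-treated embryos from the same day.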

[2] = system: Danio rerio Tg(wt1b:EGFP) embryo, pronephros; experiment: glomerular width (mean of left and right), fold change vs DMSO control; higher = wider glomerulus
In short: as §1

[3] = system: Danio rerio Tg(wt1b:EGFP) embryo, pronephros; experiment: fraction of imaged embryos annotated as normal kidney; higher = less nephrotoxic; extreme values may be limits of the assay
In short: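 Zebrafish embryos carrying Tg(wt1b:EGFP) were dechorionated and exposed to 25 μM compound (0.5% DMSO) between 24 and 48 hpf at 28.5°C. Their pronephroi were imaged by widefield fluorescence, and each embryo was classed by hand from maximum projections. The measure is the fraction of embryos per treatment falling in the normal-kidney category.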

[4] = system: Danio rerio Tg(wt1b:EGFP) embryo, pronephros; experiment: pronephric angle neck segment to proximal convoluted tubule (mean of left and right), fold change vs DMSO control; higher = larger pronephric angle
In short: as §1

## Cc1ncc(C[n+]2csc(CCO)c2C)c(N)n1 [Thiamine hydrochloride]
[1]
  glomerular separation: 0.951 ± 0.4
[2]
  glomerular width: 1.1 ± 0.036
[3]
  fraction of imaged embryos annotated as normal kidney: 0.917
[4]
  pronephric angle neck segment: 0.994 ± 0.025

## CN(C)CCC=C1c2ccccc2COc2ccccc21 [Doxepin hydrochloride]
[1]
  glomerular separation: 0.925 ± 0.22
[2]
  glomerular width: 0.99 ± 0.035
[3]
  fraction of imaged embryos annotated as normal kidney: 0.917
[4]
  pronephric angle neck segment: 1.01 ± 0.076

## OC[C@H]1O[C@@H](Oc2ccc(O)cc2)[C@H](O)[C@@H](O)[C@@H]1O [Arbutin]
[1]
  glomerular separation: 0.869 ± 0.33
[2]
  glomerular width: 1.021 ± 0.0053
[3]
  fraction of imaged embryos annotated as normal kidney: 0.917
[4]
  pronephric angle neck segment: 0.933 ± 0.018

## NCCCCCC(=O)O [Aminocaproic acid]
[1]
  glomerular separation: 0.833 ± 0.35
[2]
  glomerular width: 0.961 ± 0.022
[3]
  fraction of imaged embryos annotated as normal kidney: 1
[4]
  pronephric angle neck segment: 1.02 ± 0.055

## CN1CCc2cccc3c2[C@H]1Cc1ccc(O)c(O)c1-3 [R(-) Apomorphine hydrochloride hemihydrate]
[1]
  glomerular separation: 0.765 ± 0.25
[2]
  glomerular width: 0.954 ± 0.018
[3]
  fraction of imaged embryos annotated as normal kidney: 0.833
[4]
  pronephric angle neck segment: 0.933 ± 0.042

## CCCSc1ccc2[nH]c(NC(=O)OC)nc2c1 [Albendazole]
[1]
  glomerular separation: 3.72 ± 1.5
[2]
  glomerular width: 0.591 ± 0.025
[3]
  fraction of imaged embryos annotated as normal kidney: 0
[4]
  pronephric angle neck segment: 1.97 ± 0.07

## CC(=O)Oc1cc(C(F)(F)F)ccc1C(=O)O [Triflusal]
[1]
  glomerular separation: 1.26 ± 0.59
[2]
  glomerular width: 0.901 ± 0.012
[3]
  fraction of imaged embryos annotated as normal kidney: 0.917
[4]
  pronephric angle neck segment: 1.02 ± 0.031

## CC[N+](C)(C)Cc1ccccc1Br [Bretylium tosylate]
[1]
  glomerular separation: 0.631 ± 0.23
[2]
  glomerular width: 0.9664 ± 0.0094
[3]
  fraction of imaged embryos annotated as normal kidney: 1
[4]
  pronephric angle neck segment: 0.982 ± 0.028

## CC[C@H]1OC(=O)[C@H](C)[C@@H](O[C@H]2C[C@@](C)(OC)[C@@H](O)[C@H](C)O2)[C@H](C)[C@@H](O[C@@H]2O[C@H](C)C[C@H](N(C)C)[C@H]2O)[C@](C)(O)C[C@@H](C)C(=O)[C@H](C)[C@@H](O)[C@]1(C)O [Erythromycin]
[1]
  glomerular separation: 1.19 ± 0.74
[2]
  glomerular width: 1.042 ± 0.0044
[3]
  fraction of imaged embryos annotated as normal kidney: 0.818
[4]
  pronephric angle neck segment: 0.9494 ± 0.0015

## CC(CCc1ccc(O)cc1)NCCc1ccc(O)c(O)c1 (stereo not drawn) [Dobutamine hydrochloride]
[1]
  glomerular separation: 0.82 ± 0.23
[2]
  glomerular width: 0.999 ± 0.032
[3]
  fraction of imaged embryos annotated as normal kidney: 1
[4]
  pronephric angle neck segment: 0.997 ± 0.078

## O=C(Nc1ccc([N+](=O)[O-])cc1Cl)c1cc(Cl)ccc1O [Niclosamide]
[1]
  glomerular separation: 1.53 ± 0.67
[2]
  glomerular width: 0.907 ± 0.04
[3]
  fraction of imaged embryos annotated as normal kidney: 0.455
[4]
  pronephric angle neck segment: 1.26 ± 0.093

## Nc1ncnc2c1ncn2[C@@H]1O[C@H](CO)[C@@H](O)[C@@H]1O [Vidarabine]
[1]
  glomerular separation: 1.29 ± 0.56
[2]
  glomerular width: 1.06 ± 0.023
[3]
  fraction of imaged embryos annotated as normal kidney: 0.583
[4]
  pronephric angle neck segment: 1.03 ± 0.074

## O=c1oc2ccccc2c(O)c1Cc1c(O)c2ccccc2oc1=O [Dicumarol]
[1]
  glomerular separation: 0.799 ± 0.23
[2]
  glomerular width: 0.772 ± 0.025
[3]
  fraction of imaged embryos annotated as normal kidney: 0.9
[4]
  pronephric angle neck segment: 1.14 ± 0.08

## Nc1nc(Cl)nc2c1ncn2[C@H]1C[C@H](O)[C@@H](CO)O1 [Cladribine]
[1]
  glomerular separation: 0.896 ± 0.38
[2]
  glomerular width: 0.945 ± 0.021
[3]
  fraction of imaged embryos annotated as normal kidney: 0.909
[4]
  pronephric angle neck segment: 1.005 ± 0.0066

## C/C(=C\C(=O)OCCCCCCCCC(=O)O)C[C@@H]1OC[C@H](C[C@@H]2O[C@H]2[C@@H](C)[C@H](C)O)[C@@H](O)[C@H]1O [Mupirocin]
[1]
  glomerular separation: 0.88 ± 0.41
[2]
  glomerular width: 1.01 ± 0.013
[3]
  fraction of imaged embryos annotated as normal kidney: 0.75
[4]
  pronephric angle neck segment: 0.985 ± 0.046

## NS(=O)(=O)c1cc2c(cc1C(F)(F)F)NCNS2(=O)=O [Hydroflumethiazide]
[1]
  glomerular separation: 0.97 ± 0.25
[2]
  glomerular width: 1.07 ± 0.035
[3]
  fraction of imaged embryos annotated as normal kidney: 0.727
[4]
  pronephric angle neck segment: 1.04 ± 0.14

## N=C(N)NCc1cccc(I)c1 [Iobenguane sulfate]
[1]
  glomerular separation: 0.901 ± 0.19
[2]
  glomerular width: 1.02 ± 0.015
[3]
  fraction of imaged embryos annotated as normal kidney: 1
[4]
  pronephric angle neck segment: 1.02 ± 0.035

## CC(C(=O)O)c1cccc(Oc2ccccc2)c1 (stereo not drawn) [Fenoprofen calcium salt dihydrate]
[1]
  glomerular separation: 3.89 ± 1.7
[2]
  glomerular width: 0.88 ± 0.059
[3]
  fraction of imaged embryos annotated as normal kidney: 0
[4]
  pronephric angle neck segment: 1.55 ± 0.027

## CC(C)N1CCN(c2ccc(OCC3COC(Cn4cncn4)(c4ccc(Cl)cc4Cl)O3)cc2)CC1 (stereo not drawn) [Terconazole]
[1]
  glomerular separation: 0.864 ± 0.17
[2]
  glomerular width: 1.0642 ± 0.00066
[3]
  fraction of imaged embryos annotated as normal kidney: 1
[4]
  pronephric angle neck segment: 0.948 ± 0.017

## C#C[C@]1(O)CC[C@H]2[C@@H]3CCC4=C(CCC(=O)C4)[C@H]3CC[C@@]21C [Norethynodrel]
[1]
  glomerular separation: 1.17 ± 0.41
[2]
  glomerular width: 0.9892 ± 0.0088
[3]
  fraction of imaged embryos annotated as normal kidney: 0.667
[4]
  pronephric angle neck segment: 0.984 ± 0.06

## CCOC(=O)c1ccc(N)cc1 [Benzocaine]
[1]
  glomerular separation: 1.45 ± 0.34
[2]
  glomerular width: 0.901 ± 0.021
[3]
  fraction of imaged embryos annotated as normal kidney: 0.833
[4]
  pronephric angle neck segment: 1.02 ± 0.016

## C[C@@H]1CN(c2c(F)c(N)c3c(=O)c(C(=O)O)cn(C4CC4)c3c2F)C[C@H](C)N1 [Sparfloxacin]
[1]
  glomerular separation: 0.812 ± 0.23
[2]
  glomerular width: 0.92 ± 0.019
[3]
  fraction of imaged embryos annotated as normal kidney: 1
[4]
  pronephric angle neck segment: 1.04 ± 0.024

## Nc1ccc(S(N)(=O)=O)cc1 [Sulfanilamide]
[1]
  glomerular separation: 0.646 ± 0.14
[2]
  glomerular width: 1 ± 0.063
[3]
  fraction of imaged embryos annotated as normal kidney: 0.833
[4]
  pronephric angle neck segment: 0.996 ± 0.0089

## C[N+]1(C)CCC(=C(c2ccccc2)c2ccccc2)CC1 [Diphemanil methylsulfate]
[1]
  glomerular separation: 1.35 ± 0.53
[2]
  glomerular width: 0.992 ± 0.041
[3]
  fraction of imaged embryos annotated as normal kidney: 0.75
[4]
  pronephric angle neck segment: 1.02 ± 0.033

## O=C1Cc2cc(CCN3CCN(c4nsc5ccccc45)CC3)c(Cl)cc2N1 [Ziprasidone  Hydrochloride]
[1]
  glomerular separation: 1.5 ± 0.53
[2]
  glomerular width: 1.03 ± 0.025
[3]
  fraction of imaged embryos annotated as normal kidney: 0.833
[4]
  pronephric angle neck segment: 1.05 ± 0.04

## CC(C)Oc1ccc2c(=O)c(-c3ccccc3)coc2c1 [Ipriflavone]
[1]
  glomerular separation: 0.901 ± 0.33
[2]
  glomerular width: 0.918 ± 0.049
[3]
  fraction of imaged embryos annotated as normal kidney: 0.833
[4]
  pronephric angle neck segment: 1.06 ± 0.028

## COc1ccccc1Oc1c(NS(=O)(=O)c2ccc(C(C)(C)C)cc2)nc(-c2ncccn2)nc1OCCO [Bosentan]
[1]
  glomerular separation: 1.19 ± 0.5
[2]
  glomerular width: 1.02 ± 0.034
[3]
  fraction of imaged embryos annotated as normal kidney: 0.833
[4]
  pronephric angle neck segment: 1.03 ± 0.029
